Only some compounds are listed: those with a hit (about 21% of all), similar ones and a draw of the others.
Pf growth 48h – inhibits P. falciparum growth in the first generation, 48 h; P. falciparum luciferase growth in erythrocytes, 48 h; Potency, µM (highest dose often 28.7 µM), without a hit: at the top dose activity change, negative = inhibition, hits mostly inhibitors; 310,000 tested, 5.9% active; also: potency is read from the fitted curve at half-maximal effect; % is scaled to controls: 0 for no effect and ±100 for the full control effect
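Parasite viability was followed by luminescence of a genomically integrated firefly luciferase. Cultures held 0.1% parasitemia at 2% hematocrit (final), incubated under 5% CO2 at 37 C.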
HCV inhibitor – HCV inhibition; Huh7.5.1 HCVcc-Cre infection, luciferase reporter, 44 h; Potency, µM (highest dose often 41.8 µM), for inactives: at the top dose activity change, negative = inhibition, most hits filed as inhibitors; 340,000 tested, 3.4% active; AID 651820; also: potency is read from the fitted curve at half-maximal effect; % is scaled to controls: 0 for no effect and ±100 for the full control effect
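Cells (1,000/well) were plated 4 h before compound, then infected with HCVcc-Cre virus (~0.5 moi). After 44 h further culture, infection was read as luciferase luminescence following a 15 min substrate incubation at room temperature.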
Cycloheximide cs – counter-screen for Shiga toxin inhibitors: cycloheximide protein synthesis inhibition | cell reporter, cycloheximide protein synthesis inhibition counterscreen | max response, % | 300,000 tested, 12% active; in the data active = max response mostly above about 13%, no sharp cut-off; inactive = mostly below about 14%; also: read at 38.3 µM for the half of the compounds with a filed dose; 0% is about no effect
HCMV antiviral – human cytomegalovirus inhibition. HFF cells, HCMV-luciferase reporter, 72 h; hits give low values. activity change, negative = inhibition, % at 57.5 µM. 410,000 tested, 4.5% active; in the data active = activity change below about -60%; inconclusive = no clear call, values can overlap the other calls; inactive = above about -39%; also: % is scaled to controls: 0 for no effect and ±100 for the full control effect
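After 16 h attachment at 37C, HFF cells received test compound and HCMV-luciferase (1 PFU/cell); reporter luminescence read 72 h later, data normalized against buffer-only and known inhibitor Salinomycin.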
Pf growth 96h – P. falciparum growth inhibition at 96 hour, primary screen for plastid delayed-death inhibitors | Potency, µM (doses to about 28.7 µM), for the others: at the highest dose activity change, negative = inhibition, most hits filed as inhibitors | P. falciparum luciferase reporter growth, 96 h | 320,000 tested, 6.9% active; also: potency is read from the fitted curve at half-maximal effect; % is scaled to controls: 0 for no effect and ±100 for the full control effect
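Readout is luminescence from an integrated firefly luciferase in P. falciparum. Red cells, 2% hematocrit and 0.05% parasitemia final, were cultured with compound through two parasite generations (96 hours) at 37 C, 5% CO2.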
Shiga toxin inh – inhibitors of Shiga toxin in Vero cells | Vero cells, Shiga toxin protein synthesis inhibition reporter | inhibition, % at 38.7 µM | 290,000 tested, 9.2% active | AID 2315; in the data active = inhibition mostly above about 28%, no sharp cut-off; inactive = mostly below about 43%; also: 0% is about no effect
Numbers without * were called inactive. Unless noted, calls follow the shape of the dose curve; as a rule, active = well fitted inhibition curve with a large enough effect; inconclusive = small, poorly fitted or top-dose-only effect, or another doubt; inactive = no such curve, though single readings can be large or run the other way.

`Cc1cc(C)c(NC(=O)c2ccccc2C(=O)c2ccccc2)c(C)c1` gave Pf growth 48h inconclusive, HCV inhibitor 0%, Cycloheximide cs -1, HCMV antiviral -24, Pf growth 96h -20% and Shiga toxin inh 2.
Screening CC(C)N(CCc1ccncc1)C(=S)Nc1ccc(F)c(Cl)c1 returned Pf growth 48h 11%, HCV inhibitor -11%, Cycloheximide cs -5, HCMV antiviral 0, Pf growth 96h inconclusive and Shiga toxin inh -13.
`CC(C)NC(=O)NC(=O)COC(=O)c1c2c(nc3ccccc13)CCC2` gave Pf growth 48h inconclusive, HCV inhibitor 4.5µM*, Cycloheximide cs -2, HCMV antiviral inconclusive, Pf growth 96h inconclusive and Shiga toxin inh -15.
N#CC(C#N)=Cc1ccccc1OCc1ccccc1 was read as Pf growth 48h inconclusive, Cycloheximide cs 43*, Pf growth 96h -8% and Shiga toxin inh 23.
`Cc1nn(C2CCS(=O)(=O)C2)c(Cl)c1/C=C/C(=O)OCC(N)=O` (stereo not drawn) gave Pf growth 48h 2%, HCV inhibitor 2%, Cycloheximide cs 9, HCMV antiviral -23, Pf growth 96h inconclusive and Shiga toxin inh -18.
`CCc1nc(N2CCC3(CC2)OCCO3)c2nnn(Cc3ccccc3Cl)c2n1` gave Pf growth 48h inconclusive, HCV inhibitor inconclusive, Cycloheximide cs 6, HCMV antiviral -4, Pf growth 96h -2% and Shiga toxin inh -2.
For CCc1ccc(NC(=O)CSc2nc3ccccc3c(=O)n2CCCC(=O)NCCCN2CCOCC2)cc1 the results were Pf growth 48h 7.4µM*, HCV inhibitor 11µM*, Cycloheximide cs 5, HCMV antiviral -19, Pf growth 96h inconclusive and Shiga toxin inh -9.
Screening COc1ccc2[nH]c3c(c2c1)CCN1C(=O)C(CC(=O)NCc2ccc(OC)c(OC)c2)C[C@H](C(=O)N2CCCCC2)[C@@]31CCc1ccccc1 (stereo partly drawn) returned HCV inhibitor 10µM* and HCMV antiviral inconclusive.
Screening COc1ccccc1NC(CC(=O)c1ccccc1)C(=O)OCC(=O)c1ccc(C)cc1 (stereo not drawn) returned Pf growth 48h 242%, HCV inhibitor -1%, Cycloheximide cs 33*, HCMV antiviral 67, Pf growth 96h inconclusive and Shiga toxin inh 73*.
CC(=O)Nc1ccc(-c2csc(NCc3ccco3)n2)cc1 was read as Pf growth 48h 162%, HCV inhibitor inconclusive, Cycloheximide cs 48*, HCMV antiviral 112, Pf growth 96h 0% and Shiga toxin inh 44*.
Screening O=C(NCCCN1CCN(c2ccccc2F)CC1)C1COc2ccccc2C1 (stereo not drawn) returned HCMV antiviral -18.
For Cc1ccc2nc(-c3ccccc3O)c(Nc3ccc4c(c3)OCCO4)n2c1 the results were Pf growth 48h 12µM*, HCV inhibitor 0%, Cycloheximide cs -3, HCMV antiviral inconclusive, Pf growth 96h 12µM* and Shiga toxin inh -5.
O=C(c1cc2c(s1)CCCC2)N1CCN(Cc2ccc3c(c2)OCO3)CC1 was read as Pf growth 48h -10%, HCV inhibitor -22%, Cycloheximide cs 4, HCMV antiviral inconclusive, Pf growth 96h -4% and Shiga toxin inh -8.
`CC(C)c1nn2c(=O)cc(CSc3ccccc3NC(=O)c3ccccc3F)nc2s1` gave Pf growth 48h inconclusive, HCV inhibitor 19%, Cycloheximide cs -3, HCMV antiviral 13, Pf growth 96h 8.3µM* and Shiga toxin inh 7.
For O=C(Nc1ccc2nsnc2c1)N1CCCCC1 the results were HCV inhibitor -15%, Cycloheximide cs 30*, HCMV antiviral -8, Pf growth 96h 22% and Shiga toxin inh 55.
For CCN1C(=O)/C(=C2\SC(=S)N(CCCOC)C2=O)c2ccccc21 the results were Pf growth 48h inconclusive, HCV inhibitor 2%, Cycloheximide cs -2, HCMV antiviral -6, Pf growth 96h 10µM* and Shiga toxin inh -12.
`COC(=O)C(=O)/C=C(\O)c1c(C)cc(C)cc1C` gave Pf growth 48h 3%, HCV inhibitor 8%, Cycloheximide cs -1, HCMV antiviral 35, Pf growth 96h 15% and Shiga toxin inh -11.
CC(C)(C)c1ccc(C(=O)NCCC(=O)NNC(=O)COc2ccccc2F)cc1 was read as HCV inhibitor 3% and HCMV antiviral -10.
For COC(=O)N/N=C/c1ccccc1 the results were Pf growth 48h 23%, HCV inhibitor 1%, Cycloheximide cs 17*, HCMV antiviral 29, Pf growth 96h 20% and Shiga toxin inh 30.
Screening CCCCNC(=O)c1c(-c2ccccc2)c(-c2ccccc2)nn(C)c1=O returned HCMV antiviral 5.

Screens as filed in PubChem.
